SMILES strings stand for the structures. Values joined by “and” are separate entries in the source; they are usually repeats but may differ in a detail not shown here. Identical values can stand only once. Results filed as inconclusive are left out. A structure can be active in one record and inactive in another. Active and inactive are the calls of the source. Unless noted, calls follow the shape of the dose curve; as a rule, active = well fitted curve in the direction sought with a large enough effect; inconclusive = small, poorly fitted or top-dose-only effect, or another doubt; inactive = no such curve, though single readings can be large; an effect the other way counts as inactive or inconclusive.

The target in experiment [1] is Calcium and integrin-binding protein 1 (Homo sapiens) (UniProt Q99828). Kind of experiment: Primary qHTS for Identification of Calcium Integrin Binding Protein 1 (CIB1) Competitor (AID 1508620).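 Also: GST tagged CIB1 binding a fluorescein labelled alphaIIb integrin peptide tracer; top concentration of the series differs between compounds; % is scaled to controls: 0 for no effect and ±100 for the full control effect.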 An outline of the steps: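 Fluorescence polarization competition: CIB1-GST (1 uM final) preincubated with compound 15 min at room temperature, then FITC-labeled alphaIIb peptide (100 nM final) added for another 15 min. Polarization read at Ex 480/Em 540.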
Chain of Calcium and integrin-binding protein 1 (Homo sapiens) (Q99828 whole entry, looked up): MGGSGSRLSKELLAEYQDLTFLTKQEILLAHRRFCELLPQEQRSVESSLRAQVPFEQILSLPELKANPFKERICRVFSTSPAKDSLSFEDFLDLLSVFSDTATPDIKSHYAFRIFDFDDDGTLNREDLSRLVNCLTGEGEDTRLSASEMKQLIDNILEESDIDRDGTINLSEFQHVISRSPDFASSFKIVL

A short description of experiment [2]: Primary qHTS for inhibitors of nuclear receptor binding SET domain protein 2 (NSD2) in an RCH-ACV wild type WT cells (2C) (AID 1645877). Also: nearly all actives have a fitted effect of over 70% in size. Also: potency is read from the fitted curve at half-maximal effect. On the technique in general: qHTS replaces the single test concentration by a dilution series.
The target of experiment [3] is Cytochrome P450 2D6 (Homo sapiens) (UniProt P10635). Nature of the experiment: Cytochrome P450 family 2 subfamily D member 6 (CYP2D6) small molecule antagonists: luciferase biochemical (cell-free) qHTS assay (AID 1645840; active = well fitted curve in the direction sought with a large enough effect in the repeat runs; an effect the other way counts as inactive or inconclusive; also: nearly all actives have a fitted effect of over 55% in size; also: potency is read from the fitted curve at half-maximal effect; as to activity change, negative = inhibition: % is scaled to controls: 0 for no effect and ±100 for the full control effect). An outline of the steps: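 P450-Glo CYP2D6 system: proluciferin substrate converted by enzyme to luciferin, read by luminescence proportional to activity. Enzyme-substrate mix with compound 10 min at room temperature, then NADPH regeneration 1 h before detection reagent.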
Chain of Cytochrome P450 2D6 (Homo sapiens) (P10635 whole entry, looked up): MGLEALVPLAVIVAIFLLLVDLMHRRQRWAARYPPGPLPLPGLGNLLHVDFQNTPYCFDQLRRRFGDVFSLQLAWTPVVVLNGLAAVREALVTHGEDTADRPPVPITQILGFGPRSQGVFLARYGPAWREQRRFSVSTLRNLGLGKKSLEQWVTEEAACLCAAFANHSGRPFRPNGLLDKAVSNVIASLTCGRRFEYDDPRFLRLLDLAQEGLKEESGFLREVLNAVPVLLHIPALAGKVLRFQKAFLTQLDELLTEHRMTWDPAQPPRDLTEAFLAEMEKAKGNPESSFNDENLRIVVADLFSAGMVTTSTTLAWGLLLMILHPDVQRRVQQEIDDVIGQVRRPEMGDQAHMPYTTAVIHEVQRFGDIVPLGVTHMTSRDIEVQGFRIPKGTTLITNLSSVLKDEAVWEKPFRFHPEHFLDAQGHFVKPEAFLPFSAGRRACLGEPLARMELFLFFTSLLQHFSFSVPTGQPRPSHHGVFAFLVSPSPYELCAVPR

Experiment [4] deals with Catechol O-methyltransferase (Homo sapiens) (UniProt P21964). Kind of experiment: Confirmatory Screen for Target Class Profiling of Small Molecule Inhibitors of Methyltransferases (AID 1745852; calls by dose curve; as to activity change, negative = inhibition: % is scaled to controls: 0 for no effect and ±100 for the full control effect). To be noted: MTase-Glo luminescence, SAH detection, recombinant enzyme; measured here: COMT max response; stronger effect = lower value.
Chain of Catechol O-methyltransferase (Homo sapiens) (P21964 whole entry, looked up): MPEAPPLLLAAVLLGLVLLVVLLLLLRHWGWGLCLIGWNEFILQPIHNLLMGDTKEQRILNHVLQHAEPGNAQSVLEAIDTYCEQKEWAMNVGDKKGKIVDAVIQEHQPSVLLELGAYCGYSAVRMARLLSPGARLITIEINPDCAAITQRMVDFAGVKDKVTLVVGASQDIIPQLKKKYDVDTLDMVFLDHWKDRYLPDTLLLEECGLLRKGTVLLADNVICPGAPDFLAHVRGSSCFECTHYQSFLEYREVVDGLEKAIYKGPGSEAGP
In experiment [5] the target is Guanidinoacetate N-methyltransferase (Homo sapiens) (UniProt Q14353). The description is as above. To be noted: MTase-Glo luminescence, SAH detection, recombinant enzyme; activity change, negative = inhibition: at 57.3 µM (top of the series) unless noted.
Experiment [6] addresses Nicotinamide N-methyltransferase (Homo sapiens) (UniProt P40261). The description is as above. To be noted: MTase-Glo luminescence, SAH detection, recombinant enzyme; measured here: NNMT max response; stronger effect = lower value.
Experiment [7] concerns the target Phenylethanolamine N-methyltransferase (Homo sapiens) (UniProt P11086). The description is as above. The conditions noted are these: MTase-Glo luminescence, SAH detection, recombinant enzyme; measured here: PNMT max response; stronger effect = lower value.
Experiment [8] in a line: Primary qHTS for inhibitors of nuclear receptor binding SET domain protein 2 (NSD2) in an isogenic RCH-ACV NSD2 p.E1099K mutant (9B) (AID 1645876). Also: nearly all actives have a fitted effect of over 70% in size. Also: potency is read from the fitted curve at half-maximal effect.
The nature of experiment [9]: NCATS anti-infectives library activity on the primary C. elegans qHTS viability assay (AID 1745855; calls by dose curve; also: potency is read from the fitted curve at half-maximal effect). The conditions noted are these: C. elegans worm area imaging, day 7. An outline of the steps:
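GFP read-out by 488 nm laser cytometry at day 0, 3 and 7, gated on object perimeter, area and peak intensity, scored viability of PE254-GFP-FLuc worms exposed to compound in S medium with bacterial capsules at 21 °C.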

The target of experiment [10] is Cytochrome P450 2C9 (Homo sapiens) (UniProt P11712). Nature of the experiment: Cytochrome P450 family 2 subfamily C member 9 (CYP2C9) small molecule antagonists: luciferase biochemical (cell-free) qHTS assay (AID 1645842; active = well fitted curve in the direction sought with a large enough effect in the repeat runs; an effect the other way counts as inactive or inconclusive; also: nearly all actives have a fitted effect of over 55% in size; also: potency is read from the fitted curve at half-maximal effect; as to activity change, negative = inhibition: % is scaled to controls: 0 for no effect and ±100 for the full control effect). An outline of the steps: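 P450-Glo CYP2C9 system: proluciferin substrate with enzyme in mix containing 0.4% BSA, 10 min at room temperature, then NADPH regeneration solution added and incubated 1 h at 37C. Detection reagent stopped reaction; luminescence read after 20 min as RLU.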
Chain of Cytochrome P450 2C9 (Homo sapiens) (P11712 whole entry, looked up): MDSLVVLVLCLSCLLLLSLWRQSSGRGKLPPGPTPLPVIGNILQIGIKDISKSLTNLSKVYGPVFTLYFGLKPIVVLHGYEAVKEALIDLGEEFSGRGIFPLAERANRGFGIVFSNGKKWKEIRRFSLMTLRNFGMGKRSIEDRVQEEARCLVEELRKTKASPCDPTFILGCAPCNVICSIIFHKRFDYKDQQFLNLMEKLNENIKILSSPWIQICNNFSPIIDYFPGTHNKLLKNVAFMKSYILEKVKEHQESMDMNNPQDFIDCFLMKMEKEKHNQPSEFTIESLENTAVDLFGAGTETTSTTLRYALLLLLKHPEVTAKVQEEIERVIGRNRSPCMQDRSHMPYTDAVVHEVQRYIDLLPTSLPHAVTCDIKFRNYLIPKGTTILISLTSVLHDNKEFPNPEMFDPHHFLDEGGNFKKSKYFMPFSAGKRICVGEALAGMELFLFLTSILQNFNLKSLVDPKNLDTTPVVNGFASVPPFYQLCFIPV

Experiment [11] in a line: Viability counterscreen for antagonist of constitutive androstane receptor (CAR) against the NCATS DSHEA and TCM libraries (AID 1794837).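 Also: compound exposure lasted 24 h before viability reading; 0% is about no effect.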 The gist of the method: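 Cell viability, CellTiter-Fluor, Ex/Em 405/540 nm, 1 h at 37C. HepG2-CYP2B6-hCAR, 2,500 cells/well; cpds + CITCO 48 uM final (antagonist mode), 24 h, 37C/5% CO2.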
(The purpose of a counterscreen is to sort out artefacts and off-target activity.)

Chain of Phenylethanolamine N-methyltransferase (Homo sapiens) (P11086 whole entry, looked up, the tested form may be a part): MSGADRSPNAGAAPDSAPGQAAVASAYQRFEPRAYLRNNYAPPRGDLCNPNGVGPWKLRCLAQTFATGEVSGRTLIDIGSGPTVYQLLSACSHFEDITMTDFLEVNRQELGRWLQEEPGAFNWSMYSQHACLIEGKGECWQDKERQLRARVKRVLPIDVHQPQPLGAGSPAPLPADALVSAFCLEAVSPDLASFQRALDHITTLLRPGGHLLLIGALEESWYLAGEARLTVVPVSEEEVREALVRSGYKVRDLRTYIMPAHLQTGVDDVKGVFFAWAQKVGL
Chain of Nicotinamide N-methyltransferase (Homo sapiens) (P40261 whole entry, looked up): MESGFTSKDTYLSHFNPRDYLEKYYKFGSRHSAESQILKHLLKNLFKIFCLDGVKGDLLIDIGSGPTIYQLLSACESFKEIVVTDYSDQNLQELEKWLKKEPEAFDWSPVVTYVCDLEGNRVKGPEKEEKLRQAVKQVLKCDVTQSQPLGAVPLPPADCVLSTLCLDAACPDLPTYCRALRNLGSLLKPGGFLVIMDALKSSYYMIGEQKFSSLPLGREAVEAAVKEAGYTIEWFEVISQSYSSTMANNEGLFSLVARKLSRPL

On to `CC1(C)CC[C@]2(C(=O)O)CC[C@]3(C)C(=CCC4[C@@]5(C)C[C@H](O)[C@H](O[C@@H]6O[C@H](CO)[C@@H](O)[C@H](O)[C@H]6O)[C@@](C)(CO)C5[C@H](O)C[C@]43C)[C@@H]2C1` (stereo not given in full), for which the Potency entry in [1] and in [2] was “inactive” each time.
In the case of `Cc1ncc(Cl)cc1NCc1ccc(C(=O)NC(CC2CCCC2)C(=O)NC2CC2)s1` (stereo not given), the Potency entry in [1] was “inactive”. Also, the Potency in experiment [2] was 14.8 µM (active).
In the case of `CCC(=O)N1CCc2cc(OC)c(O)cc2C1`, the Potency in experiment [3] is 16.9 µM (active).
Turning to `CC(=O)OC/C(=C/C(=O)O)CC[C@@H]1C(CO)=CC[C@@H]2C(C)(C)CCC[C@@]12C`, the Potency result in experiment [1] is “inactive”. The results for the activity in experiment [4], in experiment [6] and in [7] were -82.3%, -8.71% and -5.03%, respectively. Moreover, the activity change, negative = inhibition in [5] is -4.99%.
For `COc1c2c(c(C)c3c1C(=O)OC3)OC1(C)CC(O)C34OC(OC)(CC(O)C3(C)C1C2)OC4(C)C` (stereo not given), the Potency entry in experiment [1] was “inactive”. In addition, the results for the activity in experiment [4], in experiment [6] and in experiment [7] were -15%, -8.14% and -5.39%, respectively. Also, in experiment [5], the activity change, negative = inhibition was -2.68% [at 29.8 µM].
With `CC(C)(O)C1CC=C(C(=O)OC[C@H]2O[C@@H](Oc3cc(C(=O)O)cc(O)c3O)[C@H](O)[C@@H](O)[C@@H]2O)CC1` (stereo not given in full), the Potency entry in experiment [1], in experiment [8] and in [2] was “inactive” each time. Also, the activity in experiment [4] is -82.4%; in experiment [6], -6.11%; in experiment [7] it was -6.07%. Also, in experiment [5], the activity change, negative = inhibition is -6.92% [at 29.8 µM].
For `C/C=C/C=C/C1=C2C(=O)C3(C)C4C(C(=O)CC(O)/C=C/C)=C(O1)C1(C)C2C2(C)OC1(O)C4(C)OC23O` (stereo not given), the Potency result in experiment [1] was “inactive”. Also, in [2], the Potency was 7.96 µM (active).
`Cc1noc2c1-c1ccccc1C(c1ccc(Cl)cc1)=N[C@H]2CC(N)=O`: the Potency result in [1] was “inactive”. In addition, the Potency entry in experiment [8] is “inactive and 590 nM (active)”; in experiment [2], “inactive and 525 nM (active)”; in [9], 5.15 µM (active).
Consider `COc1ccc(S(=O)(=O)Nc2nc(-c3cccc([N+](=O)[O-])c3)cs2)cc1OC`, for which the Potency in [10] is 4.25 µM (active). Further, the Potency entry in experiment [8] and in [2] was “inactive” each time.
For `C/C=C(\C)C(=O)OC1C2(O)CC3=C4CC(=O)OC(c5ccoc5)C4(C)CCC3C(C)(C2=O)C(C(OC(C)=O)C(=O)OC)C1(C)C` (stereo not given), in [1], the Potency entry is “inactive”. Besides, in [2], the Potency was 3.83 µM (active).
For the molecule `O=C(CCc1ccccc1)c1c(O)c([C@@H]2O[C@H](CO)[C@@H](O)[C@H](O)[C@H]2O)c(O)c([C@@H]2O[C@H](CO)[C@@H](O)[C@H](O)[C@H]2O)c1O`, the Potency result in experiment [1], in experiment [8] and in experiment [2] was “inactive” throughout. Further, the activity in experiment [4] is -89.3%; in experiment [6] it was -0.132%; in experiment [7], 4.21%. Moreover, the activity change, negative = inhibition in experiment [5] worked out at 2.13% [at 19.1 µM].
In the case of `O=C(O)c1cccc(CN2C(=O)/C(=C(\c3ccccc3)c3ccc(Cl)cc3)c3ccccc32)c1`, the Potency in [10] is 15.1 µM (active). In addition, the figures for the activity in experiment [4], in experiment [6] and in experiment [7] were -6.02%, -41.9% and -8.16%, respectively. Besides, in experiment [5], the activity change, negative = inhibition was -1.74%.
As to `Oc1ccc2c(-c3c(-c4ccccn4)nn4c3CCC4)ccnc2c1`, the Potency result in experiment [3] and in experiment [10] was “inactive” each time.
For `O=C(OCC1=C[C@@H](O)[C@@H]2C=CO[C@@H](O[C@@H]3O[C@H](CO)[C@@H](O)[C@H](O)[C@H]3O)[C@H]12)c1ccc(O)cc1`, the Potency result in experiment [1], in experiment [8] and in experiment [2] was “inactive” each time. Also, in experiment [11], the outcome is “inactive”.
As for `CCC(C)(C)C1CCc2c(sc(NC(=O)c3ccc(Br)cc3)c2C#N)C1` (stereo not given), the Potency entry in experiment [3], in experiment [10], in experiment [8] and in [2] was “inactive” in each case.
